# Source: ChEMBL document CHEMBL1961873, “Compounds: GSK PKIS; Assays: Nanosyn kinase panel” (2012)
# Legend:
# [1] = target: Sphingosine kinase 1 (Homo sapiens) (UniProt Q9NYA1); details: at 1 µM;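 further: mean SPHK1 inhibition value reported from the GSK PKIS kinase panel screen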
# [2] = target: T1, Sphingosine kinase 2 (Homo sapiens) (UniProt Q9NRA0); details: at 0.1 µM
# T1 sequence (whole entry): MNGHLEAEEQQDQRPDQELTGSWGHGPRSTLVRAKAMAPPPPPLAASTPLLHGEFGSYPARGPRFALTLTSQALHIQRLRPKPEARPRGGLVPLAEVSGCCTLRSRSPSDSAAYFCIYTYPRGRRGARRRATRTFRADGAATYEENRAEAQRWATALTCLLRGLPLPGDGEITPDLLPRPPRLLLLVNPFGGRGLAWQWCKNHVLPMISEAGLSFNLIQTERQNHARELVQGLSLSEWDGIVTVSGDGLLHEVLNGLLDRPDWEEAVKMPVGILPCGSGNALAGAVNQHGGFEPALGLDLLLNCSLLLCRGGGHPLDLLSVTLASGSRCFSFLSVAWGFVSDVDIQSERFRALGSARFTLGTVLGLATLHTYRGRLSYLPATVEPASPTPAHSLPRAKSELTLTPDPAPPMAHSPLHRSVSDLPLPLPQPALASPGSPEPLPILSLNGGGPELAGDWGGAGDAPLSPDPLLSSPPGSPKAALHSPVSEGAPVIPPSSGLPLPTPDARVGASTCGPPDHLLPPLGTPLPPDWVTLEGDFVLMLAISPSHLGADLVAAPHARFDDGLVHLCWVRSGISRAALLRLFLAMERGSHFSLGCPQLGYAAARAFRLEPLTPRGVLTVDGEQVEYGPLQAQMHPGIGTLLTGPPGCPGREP
# [3] = target: T1, Sphingosine kinase 2 (Homo sapiens); details: at 1 µM
# [4] = target: Casein kinase II subunit alpha (Homo sapiens) (UniProt P68400); details: at 0.1 µM
# Sequence of Casein kinase II subunit alpha (Homo sapiens) (P68400 whole entry, looked up): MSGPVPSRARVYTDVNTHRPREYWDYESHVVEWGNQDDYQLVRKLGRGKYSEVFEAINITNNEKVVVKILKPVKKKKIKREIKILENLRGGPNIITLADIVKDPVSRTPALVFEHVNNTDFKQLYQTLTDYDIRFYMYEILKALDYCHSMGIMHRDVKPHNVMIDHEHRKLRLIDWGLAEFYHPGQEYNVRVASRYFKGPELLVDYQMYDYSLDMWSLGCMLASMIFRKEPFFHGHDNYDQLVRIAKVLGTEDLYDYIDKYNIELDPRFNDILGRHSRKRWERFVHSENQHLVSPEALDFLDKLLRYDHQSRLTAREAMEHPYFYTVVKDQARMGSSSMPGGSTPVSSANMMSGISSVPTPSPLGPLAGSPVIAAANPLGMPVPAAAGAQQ
# [5] = target: Casein kinase II subunit alpha (Homo sapiens) (UniProt P68400); details: at 1 µM
# [6] = target: T2, Inhibitor of nuclear factor kappa-B kinase subunit alpha (Homo sapiens) (UniProt O15111); details: at 0.1 µM
# T2 sequence (whole entry): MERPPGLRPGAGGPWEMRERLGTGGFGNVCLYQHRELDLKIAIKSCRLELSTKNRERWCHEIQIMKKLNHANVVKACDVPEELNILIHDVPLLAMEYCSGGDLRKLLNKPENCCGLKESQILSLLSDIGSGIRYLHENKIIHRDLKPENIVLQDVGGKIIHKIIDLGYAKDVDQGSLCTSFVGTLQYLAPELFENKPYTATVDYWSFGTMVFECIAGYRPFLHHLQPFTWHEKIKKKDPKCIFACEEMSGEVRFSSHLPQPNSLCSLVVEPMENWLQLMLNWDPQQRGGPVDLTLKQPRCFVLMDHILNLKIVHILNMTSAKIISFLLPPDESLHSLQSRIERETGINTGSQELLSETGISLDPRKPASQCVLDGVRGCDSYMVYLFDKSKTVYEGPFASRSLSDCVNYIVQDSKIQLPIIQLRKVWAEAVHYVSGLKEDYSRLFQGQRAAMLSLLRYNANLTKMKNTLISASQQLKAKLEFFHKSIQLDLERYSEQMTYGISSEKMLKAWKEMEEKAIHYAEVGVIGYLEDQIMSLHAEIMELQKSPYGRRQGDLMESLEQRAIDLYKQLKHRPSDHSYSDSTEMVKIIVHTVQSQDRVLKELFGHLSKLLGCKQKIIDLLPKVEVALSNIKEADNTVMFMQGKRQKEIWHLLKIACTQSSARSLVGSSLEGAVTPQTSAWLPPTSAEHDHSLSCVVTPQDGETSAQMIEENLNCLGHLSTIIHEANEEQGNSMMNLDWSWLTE
# [7] = target: T2, Inhibitor of nuclear factor kappa-B kinase subunit alpha (Homo sapiens); details: at 1 µM
# [8] = target: T3, Inhibitor of nuclear factor kappa-B kinase subunit beta (Homo sapiens) (UniProt O14920); details: at 0.1 µM
# T3 sequence (whole entry): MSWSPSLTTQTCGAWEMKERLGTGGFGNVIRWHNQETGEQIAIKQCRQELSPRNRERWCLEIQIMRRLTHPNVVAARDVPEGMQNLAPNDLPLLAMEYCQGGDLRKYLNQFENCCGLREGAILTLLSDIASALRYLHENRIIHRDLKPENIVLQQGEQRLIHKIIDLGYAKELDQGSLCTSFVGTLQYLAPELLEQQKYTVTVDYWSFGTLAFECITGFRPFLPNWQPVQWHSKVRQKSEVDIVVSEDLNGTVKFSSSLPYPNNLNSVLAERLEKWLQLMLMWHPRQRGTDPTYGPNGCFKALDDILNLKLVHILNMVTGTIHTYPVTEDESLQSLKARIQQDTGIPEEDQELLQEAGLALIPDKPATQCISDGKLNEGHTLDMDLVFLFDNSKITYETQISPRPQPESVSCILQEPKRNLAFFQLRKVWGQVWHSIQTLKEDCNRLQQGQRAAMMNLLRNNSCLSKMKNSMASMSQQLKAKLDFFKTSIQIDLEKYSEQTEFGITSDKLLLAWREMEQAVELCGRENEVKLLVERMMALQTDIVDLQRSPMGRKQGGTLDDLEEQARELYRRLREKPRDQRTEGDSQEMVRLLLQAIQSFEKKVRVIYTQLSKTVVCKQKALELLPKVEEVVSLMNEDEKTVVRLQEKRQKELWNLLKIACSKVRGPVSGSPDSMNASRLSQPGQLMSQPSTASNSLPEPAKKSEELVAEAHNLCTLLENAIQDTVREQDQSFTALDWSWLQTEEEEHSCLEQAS
# [9] = target: T3, Inhibitor of nuclear factor kappa-B kinase subunit beta (Homo sapiens); details: at 1 µM
# [10] = target: T4, Inhibitor of nuclear factor kappa-B kinase subunit epsilon (Homo sapiens) (UniProt Q14164); details: at 0.1 µM
# T4 sequence (whole entry): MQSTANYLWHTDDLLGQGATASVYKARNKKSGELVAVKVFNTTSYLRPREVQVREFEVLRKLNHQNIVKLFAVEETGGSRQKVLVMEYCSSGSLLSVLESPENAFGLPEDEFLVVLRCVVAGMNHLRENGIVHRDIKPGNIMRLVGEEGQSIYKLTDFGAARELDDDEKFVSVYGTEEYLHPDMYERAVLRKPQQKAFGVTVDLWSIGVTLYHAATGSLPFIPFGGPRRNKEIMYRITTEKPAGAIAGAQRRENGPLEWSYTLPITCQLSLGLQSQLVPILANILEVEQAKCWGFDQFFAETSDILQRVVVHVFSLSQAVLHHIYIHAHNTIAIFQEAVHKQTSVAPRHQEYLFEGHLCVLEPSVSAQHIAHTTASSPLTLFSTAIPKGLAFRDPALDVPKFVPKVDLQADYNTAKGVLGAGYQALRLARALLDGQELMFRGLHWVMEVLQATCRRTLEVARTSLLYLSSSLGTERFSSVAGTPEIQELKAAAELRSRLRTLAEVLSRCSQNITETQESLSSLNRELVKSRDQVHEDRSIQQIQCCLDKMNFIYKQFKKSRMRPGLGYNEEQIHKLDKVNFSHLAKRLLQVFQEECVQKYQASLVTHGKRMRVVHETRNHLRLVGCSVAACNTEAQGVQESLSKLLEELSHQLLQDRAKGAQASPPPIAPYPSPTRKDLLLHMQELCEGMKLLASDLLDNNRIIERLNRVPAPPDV
# [11] = target: T4, Inhibitor of nuclear factor kappa-B kinase subunit epsilon (Homo sapiens); details: at 1 µM
# [12] = target: T5, Serine/threonine-protein kinase Nek1 (Homo sapiens) (UniProt Q96PY6); details: at 0.1 µM
# T5 sequence (whole entry): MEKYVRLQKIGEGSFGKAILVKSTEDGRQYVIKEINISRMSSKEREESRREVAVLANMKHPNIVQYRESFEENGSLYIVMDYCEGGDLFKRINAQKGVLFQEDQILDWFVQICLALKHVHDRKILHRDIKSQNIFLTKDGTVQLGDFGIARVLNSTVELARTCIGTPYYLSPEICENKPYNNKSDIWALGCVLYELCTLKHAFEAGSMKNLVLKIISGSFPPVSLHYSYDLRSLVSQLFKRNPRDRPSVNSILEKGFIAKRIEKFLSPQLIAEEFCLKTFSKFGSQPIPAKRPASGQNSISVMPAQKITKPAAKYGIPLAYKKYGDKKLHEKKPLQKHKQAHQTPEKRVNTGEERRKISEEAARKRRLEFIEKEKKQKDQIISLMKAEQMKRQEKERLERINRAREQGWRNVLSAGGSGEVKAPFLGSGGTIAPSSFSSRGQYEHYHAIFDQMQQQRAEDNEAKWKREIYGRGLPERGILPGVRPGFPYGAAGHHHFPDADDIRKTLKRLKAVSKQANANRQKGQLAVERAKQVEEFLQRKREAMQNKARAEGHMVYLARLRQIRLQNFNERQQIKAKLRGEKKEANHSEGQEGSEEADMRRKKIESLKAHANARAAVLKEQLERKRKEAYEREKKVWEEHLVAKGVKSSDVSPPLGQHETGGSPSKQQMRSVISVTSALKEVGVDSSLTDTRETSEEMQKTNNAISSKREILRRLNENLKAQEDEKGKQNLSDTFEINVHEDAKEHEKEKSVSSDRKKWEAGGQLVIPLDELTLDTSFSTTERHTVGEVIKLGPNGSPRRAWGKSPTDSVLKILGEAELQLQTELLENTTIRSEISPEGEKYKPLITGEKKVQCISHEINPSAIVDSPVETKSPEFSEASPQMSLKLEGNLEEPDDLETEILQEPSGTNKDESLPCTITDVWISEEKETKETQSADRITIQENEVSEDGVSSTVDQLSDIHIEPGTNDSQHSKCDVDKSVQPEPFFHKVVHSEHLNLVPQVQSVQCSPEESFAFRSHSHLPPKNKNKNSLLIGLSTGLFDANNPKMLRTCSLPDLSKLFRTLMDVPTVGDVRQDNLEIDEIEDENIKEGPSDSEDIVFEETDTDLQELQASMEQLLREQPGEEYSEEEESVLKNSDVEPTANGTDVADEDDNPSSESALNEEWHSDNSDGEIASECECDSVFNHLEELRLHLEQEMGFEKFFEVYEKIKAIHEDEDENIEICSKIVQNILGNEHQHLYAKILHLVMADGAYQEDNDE
# [13] = target: T5, Serine/threonine-protein kinase Nek1 (Homo sapiens); details: at 1 µM
# [14] = target: T6, Serine/threonine-protein kinase Nek2 (Homo sapiens) (UniProt P51955); details: at 0.1 µM
# T6 sequence (whole entry): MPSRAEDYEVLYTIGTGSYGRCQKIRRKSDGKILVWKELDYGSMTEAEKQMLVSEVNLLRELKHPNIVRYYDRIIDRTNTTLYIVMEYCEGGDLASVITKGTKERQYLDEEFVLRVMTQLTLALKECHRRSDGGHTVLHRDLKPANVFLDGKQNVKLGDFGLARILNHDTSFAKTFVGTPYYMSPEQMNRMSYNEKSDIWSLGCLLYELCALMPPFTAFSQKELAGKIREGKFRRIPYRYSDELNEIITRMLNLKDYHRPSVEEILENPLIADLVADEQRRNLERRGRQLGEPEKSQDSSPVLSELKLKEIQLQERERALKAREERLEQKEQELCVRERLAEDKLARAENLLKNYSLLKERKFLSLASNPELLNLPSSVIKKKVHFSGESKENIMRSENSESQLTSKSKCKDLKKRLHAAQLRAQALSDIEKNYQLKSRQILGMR
# [15] = target: T6, Serine/threonine-protein kinase Nek2 (Homo sapiens); details: at 1 µM
# [16] = target: Serine/threonine-protein kinase Nek6 (Homo sapiens) (UniProt Q9HC98); details: at 0.1 µM
# Sequence of Serine/threonine-protein kinase Nek6 (Homo sapiens) (Q9HC98 whole entry): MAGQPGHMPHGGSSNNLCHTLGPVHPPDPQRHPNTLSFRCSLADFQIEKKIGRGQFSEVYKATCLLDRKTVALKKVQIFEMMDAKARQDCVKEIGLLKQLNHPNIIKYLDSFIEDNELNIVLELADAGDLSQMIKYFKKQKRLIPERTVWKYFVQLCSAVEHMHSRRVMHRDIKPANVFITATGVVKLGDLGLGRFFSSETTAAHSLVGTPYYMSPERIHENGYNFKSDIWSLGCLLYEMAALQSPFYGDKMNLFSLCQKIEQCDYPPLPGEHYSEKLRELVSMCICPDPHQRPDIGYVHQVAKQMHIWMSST
# [17] = target: Serine/threonine-protein kinase Nek6 (Homo sapiens) (UniProt Q9HC98); details: at 1 µM
# [18] = target: Serine/threonine-protein kinase Nek7 (Homo sapiens) (UniProt Q8TDX7); details: at 0.1 µM
# Sequence of Serine/threonine-protein kinase Nek7 (Homo sapiens) (Q8TDX7 whole entry, looked up): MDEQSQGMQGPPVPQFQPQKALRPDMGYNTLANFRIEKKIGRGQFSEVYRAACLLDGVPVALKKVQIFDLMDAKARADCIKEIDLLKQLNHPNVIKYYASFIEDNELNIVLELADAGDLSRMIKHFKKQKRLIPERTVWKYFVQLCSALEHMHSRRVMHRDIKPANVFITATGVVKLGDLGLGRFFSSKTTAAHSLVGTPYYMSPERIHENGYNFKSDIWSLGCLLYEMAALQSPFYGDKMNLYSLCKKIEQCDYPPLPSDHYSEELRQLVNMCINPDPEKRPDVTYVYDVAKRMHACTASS
# [19] = target: Serine/threonine-protein kinase Nek7 (Homo sapiens) (UniProt Q8TDX7); details: at 1 µM
# [20] = target: T7, Serine/threonine-protein kinase Nek9 (Homo sapiens) (UniProt Q8TD19); details: at 0.1 µM;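 further: reported value is the mean percent inhibition of NEK9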
# T7 sequence (whole entry): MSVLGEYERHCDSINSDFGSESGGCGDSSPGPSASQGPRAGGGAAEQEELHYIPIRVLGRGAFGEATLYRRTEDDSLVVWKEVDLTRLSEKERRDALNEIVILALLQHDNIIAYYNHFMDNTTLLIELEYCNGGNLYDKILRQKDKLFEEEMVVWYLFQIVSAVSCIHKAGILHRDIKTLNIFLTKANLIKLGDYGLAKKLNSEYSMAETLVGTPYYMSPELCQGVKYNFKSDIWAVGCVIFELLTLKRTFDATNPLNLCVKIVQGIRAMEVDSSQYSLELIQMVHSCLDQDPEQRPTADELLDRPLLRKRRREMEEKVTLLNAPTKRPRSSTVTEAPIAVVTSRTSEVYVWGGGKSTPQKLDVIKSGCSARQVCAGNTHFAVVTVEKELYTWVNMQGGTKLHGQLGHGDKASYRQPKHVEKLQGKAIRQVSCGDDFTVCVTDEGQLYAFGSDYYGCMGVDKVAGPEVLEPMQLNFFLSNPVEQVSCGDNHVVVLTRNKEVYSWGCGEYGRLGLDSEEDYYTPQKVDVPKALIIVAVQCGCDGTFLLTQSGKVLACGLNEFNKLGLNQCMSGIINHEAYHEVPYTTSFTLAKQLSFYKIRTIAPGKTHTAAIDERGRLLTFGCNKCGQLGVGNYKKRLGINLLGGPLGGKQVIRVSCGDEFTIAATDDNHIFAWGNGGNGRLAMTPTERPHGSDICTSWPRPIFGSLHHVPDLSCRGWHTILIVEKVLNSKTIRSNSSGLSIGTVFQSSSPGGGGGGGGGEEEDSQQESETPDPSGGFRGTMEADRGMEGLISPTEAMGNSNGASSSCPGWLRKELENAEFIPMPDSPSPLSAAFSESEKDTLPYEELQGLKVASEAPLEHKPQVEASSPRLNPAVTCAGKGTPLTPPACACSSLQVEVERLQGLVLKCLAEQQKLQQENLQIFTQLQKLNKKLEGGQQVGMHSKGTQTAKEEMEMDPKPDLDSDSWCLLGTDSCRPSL
# Sequence of Sphingosine kinase 1 (Homo sapiens) (Q9NYA1 whole entry): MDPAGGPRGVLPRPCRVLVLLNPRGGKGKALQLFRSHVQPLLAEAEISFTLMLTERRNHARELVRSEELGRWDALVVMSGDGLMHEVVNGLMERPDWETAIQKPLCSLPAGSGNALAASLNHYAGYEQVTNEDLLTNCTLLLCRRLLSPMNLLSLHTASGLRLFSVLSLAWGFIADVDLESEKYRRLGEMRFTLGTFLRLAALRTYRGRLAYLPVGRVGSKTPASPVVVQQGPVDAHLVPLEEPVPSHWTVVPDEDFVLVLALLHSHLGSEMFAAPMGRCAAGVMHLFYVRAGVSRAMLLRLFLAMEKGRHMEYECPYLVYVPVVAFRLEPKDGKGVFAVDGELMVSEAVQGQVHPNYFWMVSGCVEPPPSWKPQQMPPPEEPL
Structure (SMILES),inhibition [1] [%],inhibition [2] [%],inhibition [3] [%],inhibition [4] [%],inhibition [5] [%],inhibition [6] [%],inhibition [7] [%],inhibition [8] [%],inhibition [9] [%],inhibition [10] [%],inhibition [11] [%],inhibition [12] [%],inhibition [13] [%],inhibition [14] [%],inhibition [15] [%],inhibition [16] [%],inhibition [17] [%],inhibition [18] [%],inhibition [19] [%],inhibition [20] [%]
Cc1c2ccc(N(C)c3ccnc(Nc4cccc(S(N)(=O)=O)c4)n3)cc2nn1C,1.41,-0.17,0,0.52,0.25,7.99,3.93,5.79,5.44,4.78,6.19,3.11,4.82,6.4,19.9,0.7,0.72,5.3,3.13,9.14
COc1cc(Nc2ncc(-c3ccccc3)o2)cc(OC)c1,2.45,-0.24,-0.57,3.79,3.91,2.7,4.19,4.63,7.8,12.6,10.9,1.83,4.11,5.36,5.95,3.13,1.56,3.14,5.01,10.4
